# Source: PubChem BioAssay (National Center for Advancing Translational Sciences (NCATS))
# This is a sample that favours compounds with a hit; in the whole collection about 7.4% have one here.
# NPC1 prom act = activators of NPC1 promoter; hit rate 2.4% among 320,000; Potency, µM (highest dose often 9.22 µM), for the others: at the highest dose activation, usual class: activators; Huh7 NPC1 promoter luciferase reporter, 24 h; further: % of control where 0% means no effect; nearly all actives have a fitted effect of over 60% in size
#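 Stably transfected Huh7 (NPC1 promoter→luciferase), 1500 cells/well in Opti-MEM + 10% FBS, 2 h settle, then compound 24 h at 37 °C. Luminescence after 10 min with Amplite reagent.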
# SMN2 splice up = SMN2 splice variant enhancement | HEK293 SMN2-luciferase splicing reporter, luminescence, 30-36 h | Potency, µM (titrated, usually from 46.1 µM), without a hit: at the highest dose activity change, positive = activation, most hits filed as activators | hit rate 2.8% among 210,000 | AID 1458; further: % of control where 0% means no effect; nearly all actives have a fitted effect of over 55% in size
#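 qHTS luciferase splicing reporter: luminescence rises when SMN2 exon 7 is included in transfected HEK293 cells. Compound exposure lasted 30-36 h at 37C, with 4.5 mM final sodium butyrate as control, followed by a ONE-Glo read.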
# ELG1 genotox = genotoxicity induction in ELG1-luciferase HEK293T cells; Potency, µM (highest dose often 46 µM), for inactives: top-dose activity change, positive = activation, actives largely listed as activators; AID 504466; hit rate 1.3% among 330,000; HEK293T ELG1-luciferase reporter, luminescence, 16 h; further: % of control where 0% means no effect; nearly all actives have a fitted effect of over 60% in size
#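 Genotoxic stress is detected as increased luminescence from luciferase-tagged ELG1 in HEK293T cells, measured with ONE-Glo after a 16 hr treatment at 37 °C.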
# Rab9 prom act = Rab9 promoter activation. Potency, µM (top dose mostly 9.22 µM), inactives show at the highest dose activation, negative = inhibition, actives largely listed as activators. Huh7 Rab9 promoter-luciferase reporter, luminescence, 24 h. AID 485297. hit rate 2.8% among 320,000; further: % of control where 0% means no effect; nearly all actives have a fitted effect of over 60% in size
#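 Huh7 cells stably carrying a Rab9 promoter-luciferase reporter, 1500 cells per well in OP-MEM I with 10% FBS, treated with compound 24 hours at 37C. Luciferase activity read by luminescence after 10 minutes with Amplite reagent.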
# KinaseGlo FLuc = blocks Kinase-Glo luciferase, a counter-screen artifact; Q27757; Kinase-Glo luciferase, ATP luminescence, 8 min; Potency, µM (top dose mostly 38.3 µM), inactives show at the highest dose activity change, negative = inhibition, most hits filed as inhibitors; hit rate 0.28% among 200,000; AID 1379; further: on the % scale 0 is the no-effect control and ±100 the full control effect; nearly all actives have a fitted effect of over 60% in size
#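 Compound is pinned into ATP-containing buffer (10 uM ATP, imidazole pH 7.2, 7 mM MgCl2). Kinase-Glo luciferase reagent is then added. Light output is recorded following an 8-min room-temperature incubation.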
# FLuc counter = firefly luciferase modulation, counter-screen for miR-21 project; purified FLuc, Km substrates, luminescence inhibition; Potency, µM (titrated, usually from 57.5 µM), inactives show top-dose activity change, negative = inhibition, actives largely listed as inhibitors; hit rate 6.9% among 360,000;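 further: plate controls were vehicle for no effect and reference inhibitor for full effect; nearly all actives have a fitted effect of over 55% in size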
# Target sequence (P08659 whole entry, looked up): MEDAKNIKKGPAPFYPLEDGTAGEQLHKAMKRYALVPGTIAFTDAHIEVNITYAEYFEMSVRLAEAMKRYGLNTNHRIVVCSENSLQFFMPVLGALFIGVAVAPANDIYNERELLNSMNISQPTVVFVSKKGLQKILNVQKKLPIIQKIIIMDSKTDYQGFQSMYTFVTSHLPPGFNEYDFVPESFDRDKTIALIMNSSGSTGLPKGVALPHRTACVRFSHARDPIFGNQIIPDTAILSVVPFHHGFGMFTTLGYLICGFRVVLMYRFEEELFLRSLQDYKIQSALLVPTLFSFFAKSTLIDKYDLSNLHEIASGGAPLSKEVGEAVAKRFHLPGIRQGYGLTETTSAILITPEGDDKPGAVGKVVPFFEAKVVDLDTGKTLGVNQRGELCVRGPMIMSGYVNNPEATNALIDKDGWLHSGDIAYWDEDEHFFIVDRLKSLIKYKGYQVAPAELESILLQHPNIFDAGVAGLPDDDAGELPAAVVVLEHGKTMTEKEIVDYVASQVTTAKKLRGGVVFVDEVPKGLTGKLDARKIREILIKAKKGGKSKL
#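 Purified P. pyralis luciferase, 10 nM final, with Km-level 10 uM D-luciferin and 10 uM ATP in 50 mM Tris acetate pH 7.5, 10 mM Mg acetate, 0.01% Tween-20, 0.05% BSA; 6-point qHTS titration about 60 µM downward; luminescence read.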
# * hit, by the source's call; ? = inconclusive; / = no result shown; [ ] = remark or other dose. The call rests on the fitted dose curve; in most records, active means well fitted curve in the direction sought with a large enough effect; inconclusive means small, poorly fitted or top-dose-only effect, or another doubt; inactive means no such curve, though single readings can be large; an effect the other way counts as inactive or inconclusive. Potency means the concentration at half of the fitted maximal effect.
SMILES,NPC1 prom act,SMN2 splice up,ELG1 genotox,Rab9 prom act,KinaseGlo FLuc,FLuc counter
O=c1c2c3c(sc2nc2n1N=C(c1cccs1)CS2)CCCC3,0.631µM*,-22.8%,?,0.631µM*,-5.8%,0.19µM*
COc1ccc2c(=O)c(OC)c(-c3ccccc3)oc2c1,/,-20.5%,/,/,-1.8%,/
Cc1nc2ccc(NC(=O)COc3cccc(F)c3)cc2s1,-3.2%,-9.9%,5.5%,-3.4%,-0.4%,?
COc1cc(OC)cc(-c2nc3ccccc3c(=O)o2)c1,-2.7%,-13.2%,-4.8%,-6.5%,-4.2%,?
COc1ccc(-c2[nH]c(-c3ccc(F)cc3)nc2SCC(=O)Nc2ccc(OC)c(OC)c2)cc1,/,3.3%,/,/,/,2.9%
CCOc1ccc(N(C)C(CNS(=O)(=O)c2ccccc2)c2ccccc2)cc1 (configuration not stated),/,-26.7%,/,/,/,-1.1%
CCc1ccc(NC(=O)Nc2cccs2)cc1,1.12µM*,14.1µM*,?,0.794µM*,-4.6%,0.849µM*
CNC(=S)N/N=C/c1cn(CCOc2ccc(OC)cc2)c2ccccc12,-0.7%,?,5.5%,-2.8%,-1.1%,21.3µM*
O=C(O)c1cccc(NC(=O)c2cccc(S(=O)(=O)N3CCCCC3)c2)c1,?,24.4%,?,2.82µM*,-5.6%,6.01µM*
COc1ccccc1-n1c(/C=C/c2c(C)n(C)c3ccccc23)nc2ccccc2c1=O,/,2.5%,/,/,/,-8.0%
O=C(N/N=C\c1ccoc1)c1ccco1,0.4%,/,6.7%,9.2%,/,-10.8%
CCc1cc(C(=O)N2CCCC(CNC(=O)c3ccc(-c4ccccc4)cc3)C2)no1 (configuration not stated),-3.5%,/,-4.7%,27.2%,/,12µM*
O=C(c1ccncc1)N1CCC[C@@]2(CCN(Cc3ccncc3)C2)C1,/,-7.0%,/,/,0.7%,/
Cc1ccc(NC(=O)CCc2c(C)nn(-c3ccc(N4CCOCC4)nn3)c2C)cc1,6.4%,/,10.5%,24.8%,/,?
Cc1ccc(C(=O)Nc2ccc(C(=O)N3CCCCC3)cc2)o1,?,/,?,?,/,23.9µM*
CCOc1ccc2oc(=O)cc(CN3CCN(c4cc(C)ccc4C)CC3)c2c1,/,-0.9%,/,/,/,-5.9%
O=C(Oc1ccc(C(=S)N2CCC(O)CC2)cc1)c1ccc(Cl)cc1,-2.0%,3.2%,-0.1%,3.8%,-0.6%,5.36µM*
O=C(O)c1ccc(N/N=C/C2=Cc3ccccc3OC2)cc1,0.631µM*,/,?,1µM*,/,0.953µM*
COc1ccc(Cl)cc1C(=O)Nc1ccc(OCC(=O)N2CCOCC2)cc1,6.5%,/,-6.1%,-3.8%,/,?
Cc1cc(NCCCN2CCOCC2)n2ncc(-c3ccccc3)c2n1,1µM*,15.8µM*,9.2µM*,0.708µM*,5.5%,7.57µM*
COc1ccc(C2=NN(c3ccccc3)C(=O)/C2=C\c2ccc(O)c(OC)c2)cc1,5.5%,7.3%,10.4%,12.8%,-20.6%,?
COc1ccc(NC(=O)c2ccccc2NC(=O)C2CCCO2)cc1 (configuration not stated),25.7%,20µM*,?,?,-2.0%,-10.1%
CCCc1ccc2oc(C(=O)N3CCC(N4CCCC(O)C4)CC3)c(C)c2c1 (configuration not stated),-0.8%,/,1.9%,2.0%,/,-19.0%
O=C(/C=C/c1ccc(Cl)cc1)c1cccnc1,1.9%,-8.1%,14.2%,-3.7%,1.1%,21.3µM*
O=C(Nc1cccc(F)c1)NC1CCCCC1,?,17.8µM*,?,?,-1.8%,23.9µM*
SMILES,NPC1 prom act,SMN2 splice up,ELG1 genotox,Rab9 prom act,KinaseGlo FLuc,FLuc counter
O=C(Nc1ccc(-c2cn3ccsc3n2)cc1)C1CC1,2.24µM*,?,?,1.58µM*,-26.1%,2.69µM*
COc1ccc(C(=O)Nc2cc3c4c(c2)CC(=O)N4CCC3)cc1,8.2%,/,?,21.9%,/,21.3µM*
CN(C)S(=O)(=O)Oc1cccc(C(=O)Nc2cccc(Cl)c2)c1,?,?,0.2%,?,0.5%,13.5µM*
O=C(Nc1ccccc1)Nc1cccc2nsnc12,4.47µM*,11.2µM*,?,3.16µM*,?,7.57µM*
CCC1CCCCN1CCCNC(=O)c1ccc2c(c1)N(Cc1ccccc1F)C(=O)c1ccccc1S2(=O)=O (configuration not stated),/,-75.9%,/,/,/,2.6%
Cc1ccc(/C(N)=N/OC(=O)CCCc2ccccc2)cc1,0.6%,/,?,25.0%,/,?
COc1cccc([C@@H]2Oc3ccc(OC)cc3C[C@H]2OC(=O)NS(=O)(=O)c2ccc(F)cc2)c1,/,3.5%,/,/,-1.8%,/
NCc1cccc(CNc2ccc([N+](=O)[O-])cc2C(N)=O)c1,?,/,?,3.16µM*,/,-1.9%
Cc1ccccc1C(=O)Nc1ccc2c(c1)OCO2,0.447µM*,0.794µM*,1.64µM*,0.447µM*,?,4.78µM*
CCCc1nn2c(=O)cc(COc3ccc(/C=C(\C#N)C(=O)Nc4ccccc4)cc3)nc2s1,/,-13.5%,/,/,/,-1.0%
Cc1cc(C)nc(NC(=O)c2ccc(C)c([N+](=O)[O-])c2)n1,-5.0%,2.3%,-0.4%,-7.0%,-1.6%,7.3%
Cn1cccc1-c1nc2ccc(NC(=O)c3ccco3)cc2[nH]1,9.2%,35.6%,8.3%,26.5%,-4.8%,16.9µM*
COc1ccc(-c2ccc(SC)nn2)cc1,0.501µM*,1.78µM*,-8.3%,0.1µM*,4.47µM*,1.51µM*
CN(C)c1ccc(Nc2nc(N)c3ccccc3n2)cc1,?,/,?,0.1µM*,/,0.19µM*
CCOCC(=O)Nc1cc(C(=O)Nc2cc(C)cc(C)c2)ccc1Cl,4.1%,/,8.0%,4.4%,11.2µM*,?
COc1ccc(-c2nnc(SCC(=O)NCCc3ccc(OC)c(OC)c3)nc2-c2ccc(OC)cc2)cc1,/,-10.7%,/,/,/,-14.0%
Cn1cccc1C(=O)OCc1csc(-c2ccccc2)n1,2.51µM*,11.2µM*,?,1.12µM*,?,0.675µM*
CCCCCCCCCCCCCCCCCCc1ccc(C(=O)/C=C/C(=O)O)cc1,/,7.4%,/,/,/,/
COc1ccc(OC)c(CNC(=O)c2ccc(-c3nc(CSc4ccccc4)c(C)o3)cc2)c1,/,/,/,/,/,-11.1%
COc1cc(/C=C/c2nc3ccccc3c(=O)[nH]2)cc(Br)c1O,11.7%,/,1.4%,3.5%,/,-2.6%
c1ccc(-c2ccc(CN3CCSCC3)cc2)cc1,10.8%,/,4.8%,0.1%,/,26.9µM*
COc1cccc(NC(=O)c2ccc(-c3nc(COc4ccccc4)c(C)o3)cc2)c1,/,/,/,/,/,-0.1%
O=C1C2C3C=CC(C4CC34)C2C(=O)N1/N=C/c1ccc(-c2ccc(F)cc2[N+](=O)[O-])o1 (configuration not stated),5.6%,0.2%,-2.3%,-1.6%,0.8%,13.5µM*
CC(C)Cc1nnc(NC(=O)Nc2ccccc2)s1,?,11.2µM*,?,3.16µM*,-0.9%,16.9µM*
Cc1cc(C)cc(NC(=O)Nc2ccc3c(c2)CCC3)c1,?,/,13.8%,?,/,-20.2%
Cc1ccc(C(=O)Nc2cc3c(cc2Cl)OCCCO3)cc1,1.78µM*,11.2µM*,?,2µM*,5.0%,7.57µM*
CCc1nnc(NC(=O)c2cccc(C(=O)Nc3nnc(CC)s3)n2)s1,-32.1%,-94.7%,-8.0%,-41.9%,2.1%,19µM*
